Reference: PubChem BioAssay (NCI)
Compounds without any hit were thinned out: in the full panel of roughly 79,000, 15% have a hit. The source made the active and inactive calls. Cut-off read from the data, not from the text of the source: active = growth inhibition above about 70%; inactive = the rest.

experiment: NCI Yeast Anticancer Drug Screen. Data for the mgt1 strain (AID 153); details: S. cerevisiae mgt1 mutant growth inhibition; at 3.7 µM; active compounds read high
Method in brief: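 Read-out: yeast growth inhibition vs vehicle control. Strain mgt1, drawn from a panel altered in DNA damage repair or cell cycle control.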

| Compound | growth inhibition |
| --- | --- |
| CCS(=O)(=O)c1ccc(/C=C/C=N/NC(=S)NCC(C)C)cc1 | 2% (inactive) |
| CCC(=O)Oc1c(Cl)cc(Cl)c2ccccc12 | -10% (inactive) |
| COc1cc2c3c(cccc3c1)C(=O)N(CCN(C)C)C2=O | -22% (inactive) |
| CN(C)c1ccc(C(C#N)=C(C#N)C#N)cc1 | -2% (inactive) |
| O=C(CCCN1CCC2(CC1)CC(=O)N(N1CCCCCC1)C2=O)c1ccc(F)cc1 | 45% (inactive) |
| O=C1C2C(C(=O)N1c1ccc(OCc3ccccc3)cc1)C1c3ccccc3C2C2CCCCN21 (stereo not given) | 4% (inactive) |
| CCN(CC)CCC(=O)c1ccc(Oc2ccc(F)cc2)cc1 | 59% (inactive) |
| O=Nc1c(NO)ccc2nn(-c3ccccc3)nc12 | 24% (inactive) |
| CC(=O)SCCC[Si](C)(C)CCCSC(C)=O | -4% (inactive) |
| O=C(O)C1CCCCC1c1c2ccc(=O)c(O)c-2oc2c(O)c(O)ccc12 (stereo not given) | 10% (inactive) |
| Cc1ccc(NN(NC(=O)OC(C)C)C(=O)OC(C)C)cc1 | -3% (inactive) |
| O=C1c2ccccc2C(=O)c2cc(CBr)ccc21 | 2% (inactive) |
| Cc1c(C(Cc2ccccc2N(C)C(=O)/C=C\C(=O)O)c2c[nH]c3ccccc23)c2ccccc2n1C (stereo not given) | -3% (inactive) |
| CC(C)/C(Cl)=N\OC(=O)Nc1ccc(F)cc1 | 0% (inactive) |
| O=C1OC(=O)C2CCCC3CCCC1C32 (stereo not given) | 48% (inactive) |
| CCOC(=O)C(NC(=O)c1ccccc1)(N1CCN(c2cc3c(cc2F)c(=O)c(C(=O)O)cn3C2CC2)CC1)C(F)(F)F (stereo not given) | 1% (inactive) |
| COc1ccc(NC(=S)N/N=C(\c2ccccc2)c2ccccn2)cc1 | -6% (inactive) |
| C=CCC1=C(C)C(OC(=O)/C=C/c2ccccc2)CC1=O (stereo not given) | -2% (inactive) |
| NNc1c(F)c(F)cc(F)c1F | -23% (inactive) |
| COP(=O)(OC)/C(=C\C1=CN(C(c2ccccc2)(c2ccccc2)c2ccccc2)CN1)NC=O | -3% (inactive) |
| COC(=O)c1cc(-c2ccc(C)cc2)[nH]c(=O)c1C#N | 0% (inactive) |

same assay, conditions: S. cerevisiae mgt1 mutant growth inhibition; at 11.0 µM; active compounds read high

| Compound | growth inhibition |
| --- | --- |
| CCOP(=O)(OCC)C(Cc1ccccc1)N=C(c1ccccc1)c1ccccc1 (stereo not given) | 10% (inactive) |
| CCc1ncnc2cc(OCC3CO3)c(OC)cc12 (stereo not given) | -3% (inactive) |
| CCOC(=O)[C@H]1Nc2ccccc2C2c3ccccc3CC21 (stereo not given in full) | 53% (inactive) |
| O=CNc1ccc2c(c1)C(=O)c1ccccc1-2 | 9% (inactive) |
| CCOc1ccc2c(c1)c(CC(=O)O)cn2C | 1% (inactive) |
| OC1CSCCCSCCSCCCSC1 | -10% (inactive) |
| N#Cc1c(N)[nH]c2ccc(Sc3ccccc3)cc12 | 9% (inactive) |
| Cc1ccc(-c2ccc(Nc3c4ccccc4nc4ccccc34)cc2)cn1 | 7% (inactive) |
| c1ccc2c(c1)NC(NC1Nc3ccccc3N1)N2 | -4% (inactive) |
| OC(COc1cccc2ccccc12)CN1CCOCC1 (stereo not given) | 42% (inactive) |
| CCC/C(Cl)=N\OC(=O)Nc1ccc(Br)cc1 | 82% (active) |
| COc1ccc(/C=C2\SC(=S)N(/C=C/c3nc4ccccc4[nH]c3=O)C2=O)cc1OC | 30% (inactive) |
| O=C(NNc1ccnc2cc(Cl)ccc12)/C(=C\c1ccccc1Cl)NC(=O)c1ccccc1 | 32% (inactive) |
| CSC1=NNC(SC)=NN1 | 12% (inactive) |
| Cc1c(C2=C(Br)C(=O)N(C)C2=O)c(=O)n(C)c(=O)n1C | 8% (inactive) |
| NCCNc1ccc(NCCN)c2c1C(=O)c1c(O)ccc(O)c1C2=O | -9% (inactive) |
| Cn1c(=O)c(-c2ccccc2)c(N=[N+]=[N-])c2ccccc21 | 32% (inactive) |
| CCCCCCCCCCCCCCCCCCOCC(O)COP(=O)(O)OCC1OC(n2cc(F)c(=O)[nH]c2=O)CC1O (stereo not given) | 64% (inactive) |
| CCS(=O)(=O)c1ccc(/C=C/C=N/NC(=S)NCC(C)C)cc1 | -2% (inactive) |
| CCC(=O)Oc1c(Cl)cc(Cl)c2ccccc12 | -2% (inactive) |

| Compound | growth inhibition |
| --- | --- |
| COc1cc2c3c(cccc3c1)C(=O)N(CCN(C)C)C2=O | -32% (inactive) |
| CN(C)c1ccc(C(C#N)=C(C#N)C#N)cc1 | -1% (inactive) |
| O=C(CCCN1CCC2(CC1)CC(=O)N(N1CCCCCC1)C2=O)c1ccc(F)cc1 | 67% (inactive) |
| O=C1C2C(C(=O)N1c1ccc(OCc3ccccc3)cc1)C1c3ccccc3C2C2CCCCN21 (stereo not given) | -11% (inactive) |
| CCN(CC)CCC(=O)c1ccc(Oc2ccc(F)cc2)cc1 | 76% (active) |
| O=Nc1c(NO)ccc2nn(-c3ccccc3)nc12 | 98% (active) |
| CC(=O)SCCC[Si](C)(C)CCCSC(C)=O | -5% (inactive) |
| O=C(O)C1CCCCC1c1c2ccc(=O)c(O)c-2oc2c(O)c(O)ccc12 (stereo not given) | 15% (inactive) |
| Cc1ccc(NN(NC(=O)OC(C)C)C(=O)OC(C)C)cc1 | 1% (inactive) |
| O=C1c2ccccc2C(=O)c2cc(CBr)ccc21 | 4% (inactive) |
| Cc1c(C(Cc2ccccc2N(C)C(=O)/C=C\C(=O)O)c2c[nH]c3ccccc23)c2ccccc2n1C (stereo not given) | -2% (inactive) |
| CC(C)/C(Cl)=N\OC(=O)Nc1ccc(F)cc1 | 6% (inactive) |
| O=C1OC(=O)C2CCCC3CCCC1C32 (stereo not given) | 82% (active) |
| CCOC(=O)C(NC(=O)c1ccccc1)(N1CCN(c2cc3c(cc2F)c(=O)c(C(=O)O)cn3C2CC2)CC1)C(F)(F)F (stereo not given) | 0% (inactive) |
| COc1ccc(NC(=S)N/N=C(\c2ccccc2)c2ccccn2)cc1 | 8% (inactive) |
| C=CCC1=C(C)C(OC(=O)/C=C/c2ccccc2)CC1=O (stereo not given) | -1% (inactive) |
| NNc1c(F)c(F)cc(F)c1F | -17% (inactive) |
| COP(=O)(OC)/C(=C\C1=CN(C(c2ccccc2)(c2ccccc2)c2ccccc2)CN1)NC=O | 11% (inactive) |
| COC(=O)c1cc(-c2ccc(C)cc2)[nH]c(=O)c1C#N | 0% (inactive) |
